Structures are written as SMILES. Where a structure was tested more than once in an assay, its records may differ in their call. Activity calls are given as the source filed them. How the source made its calls: active means hit-call score of the fitted dose curve at least 0.9, where 1 is the maximum; inactive means score below 0.9.

These results are taken from PubChem BioAssay (EPA / NIEHS).

The test in a line: ATG_GATA_CIS: Attagene CIS-FACTORIAL HepG2 Assay for human GATA Binding Protein (AID 2282944). Conditions: HepG2 GATA cis-element reporter, Attagene multiplex mRNA; actives raise or lower the signal. How it is done:
ATG_CIS is a cell-based, multiplexed-readout assay that uses HepG2, a human liver cell line, with measurements taken at 24 hours after chemical dosing in a 24-well plate.ATG_GATA_CIS is one of 52 assay component(s) measured or calculated from the ATG_CIS assay. It is designed to make measurements of mRNA induction, a form of inducible reporter, as detected with fluorescence intensity signals by Reverse transcription polymerase chain reaction (RT-PCR) and Capillary electrophoresis technology.Data from the assay component ATG_GATA_CIS was analyzed into 1 assay endpoint. This assay endpoint, ATG_GATA_CIS, was analyzed with bidirectional fitting relative to DMSO as the negative control and baseline of activity. Using a type of inducible reporter, measures of mRNA for gain or loss-of-signal activity can be used to understand the reporter gene at the transcription factor-level as they relate to the gene GATA1. Furthermore, this assay endpoint can be referred to as a primary readout, because this assay has produced multiple assay endpoints where this one serves a reporter gene function. To generalize the intended target to other relatable targets, this assay endpoint is annotated to the dna binding intended target family, where the subfamily is GATA proteins.
Human liver HepG2 cells are transiently transfected with multiple reporter transcription units (MRTUs) in 6-well plates using FuGene 6 reagent (Roche; 3 ml FuGene/1 mg DNA). The MRTU constructs are regulated by a cis-regulating element (promoter). […] A major difference between the CIS and TRANS system is that in CIS activities of endogenous TFs are measured, whereas the TRANS assay evaluates changes in activities of exogenous, chimeric NR-Gal4 proteins. […] At the end of 24 hour incubation, total RNA was isolated using TriZol reagent (Invitrogen). The isolated RNA is then reverse-transcribed using oligo(dT) primer and Mo-MLV reverse transcriptase (Invitrogen) with DNAse I (Ambion) treatment for 30 min. The one-tenth of the produced cDNA was amplified by PCR using Taq DNA polymerase (Invitrogen) and two reporter sequence-specific primers. The PCR products were fluorescently labeled by primer extension with 6-arboxyfluorescein (6-FAM) 5'-labeled reporter sequence-specific primer (2 min at 95 C, 20 s at 68 C and 10 min at 72 C) and these products were digested with 5U of HpaI (New England Biolabs) for 2h at 37 C. The fragments were purified using Qiaquick PCR columns (Qiagen), analyzed on an ABI 3130xL genetic analyzer (Applied Biosystems) with peak positions identified by using a set of X-rhodamine (ROX)-labeled MapMarker1000 molecular weight standards (BioVentures). The raw capillary electrophoresis data was processed using Attagraph software (Attagene).
Turning to `Cc1ccc(N)cc1Cl`, the compound was called inactive.
Still for that read-out and setting: then `NC(=O)O`, with “inactive”; and `Clc1ccc(COC(Cn2ccnc2)c2ccc(Cl)cc2Cl)cc1` (stereo not given), with “inactive”.
Take `CC(C)OC(=O)Nc1ccccc1`: the compound was called inactive.
Same read-out and setting: then `CC(=[OH+])/C=C(/C)[O-].CC(=[OH+])/C=C(/C)[O-].CC(=[OH+])/C=C(/C)[O-].[Fe]`, with “inactive”.
Still for that read-out and setting: the value for `ClCCBr` was “inactive”; that for `Cl/C=C/Cl` was “inactive”.
Still for that read-out and setting: then `Cc1cc(Cl)ccc1O[C@H](C)C(=O)O`, with “inactive”.
As for `ClCc1ccccn1`, the outcome was inactive.
With `NNC(=S)NN`, the outcome was inactive.
Same read-out and setting: the value for `O=C(NCO)NCO` was “inactive”.
For `O=[N+]([O-])c1c(Cl)c(Cl)cc(Cl)c1Cl`, the result was inactive.
As for `Clc1ccc(C2(Cn3cncn3)CC(Br)CO2)c(Cl)c1` (stereo not given), the call was inactive.
For `c1cc[c]([Hg][c]2ccccc2)cc1`, the compound was called inactive.
The same measure, in the same setting: the value for `O=[N+]([O-])c1ccc2c3c(cccc13)CC2` was “inactive”; that for `O=C(Cc1ccccc1)c1ccccc1` was “inactive”; that for `C(=NC1CCCCC1)=NC1CCCCC1` was “inactive”.
In the case of `C[C@]12CCC(=O)C[C@@H]1CC[C@@H]1[C@@H]2CC[C@]2(C)[C@@H](O)CC[C@@H]12`, the outcome was inactive.
Still for that read-out and setting: the value for `C[C@@H]1C[C@@H]([C@H](O)CC2CC(=O)NC(=O)C2)C(=O)[C@@H](C)C1` was “inactive”.
Same read-out and setting: the value for `COP(=S)(OC)Oc1c(Cl)cc(C)cc1Cl` was “inactive”.
As usually defined, the AC50 is the midpoint of the concentration-response curve, whichever way the signal moves. In the case of `CCCCCCCCSC(=O)Oc1cc(Cl)nnc1-c1ccccc1`, the AC50 was 149 µM (active).
Consider `N#Cc1ccccn1`, for which the compound was classed as inactive.
On to `C=CC(=O)N(C)C`, for which the call was inactive.
Same read-out and setting: then `COP(=S)(OC)Oc1ccc(S(=O)(=O)N(C)C)cc1`, with “inactive”; and `O=C1CCCN1`, with “inactive”; and `CC(C)CCCCCCOC(=O)c1ccccc1C(=O)OCCCCCCC(C)C`, with “inactive”.
Consider `CC(C)c1cccc(C(C)C)c1O`, for which the result was inactive.
As for `C[C@H]1O[C@@H](O[C@H]2[C@@H](O)C[C@H](O[C@H]3[C@@H](O)C[C@H](O[C@H]4CC[C@@]5(C)[C@H](CC[C@@H]6[C@@H]5CC[C@]5(C)[C@@H](C7=CC(=O)OC7)CC[C@]65O)C4)O[C@@H]3C)O[C@@H]2C)C[C@H](O)[C@@H]1O`, the AC50 is 0.131 µM (active).
`ClC1=C(Cl)[C@]2(Cl)[C@@H]3[C@@H](Cl)[C@@H](Cl)C[C@@H]3[C@@]1(Cl)C2(Cl)Cl`: the call was inactive.
`CCOC(=O)/C=C(C)/C=C/C[C@@H](C)CCCC(C)C`: the AC50 was 158 µM (active).
Consider `N#CCc1ccc(Cl)cc1`, for which the outcome was inactive.
Still for that read-out and setting: then `CC(=O)C=C(C)C`, with “inactive”.
Turning to `O=C1C2(Cl)C3(Cl)C4(Cl)C(Cl)(Cl)C5(Cl)C3(Cl)C1(Cl)C5(Cl)C24Cl` (stereo not given), the AC50 was 14.9 µM (active) and the result was inactive.
For the compound `CCc1ccccc1N`, the compound was classed as inactive.
As to `CCSC(C)CC1CC(=O)C(C(CC)=NOC/C=C/Cl)=C(O)C1` (stereo not given), the compound was called inactive.
Regarding `C=C(C)C(=O)[O][Sn]([CH2]CCC)([CH2]CCC)[CH2]CCC`, the call was inactive.
As to `COc1ccc(C=O)cc1OC`, the call was inactive.
On the same count and under the same terms, then `O=CC=O`, with “inactive”.
Turning to `C=CC#N`, the compound was called inactive.
